# PubChem BioAssay (NCI)
# This is part of a sample that, as a whole, favours compounds with a hit. Of some 79,000 tested, about 15% had one in any assay. Values without a mark were called inactive. Calls of active or inactive are those of the source. Cut-off read from the data, not from the text of the source: active = growth inhibition above about 70%; inactive = the rest.
# Columns and labels:
# [1] = NCI Yeast Anticancer Drug Screen. Data for the rad52 strain (AID 147);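 note: 0% = growth of vehicle-treated control cultures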; conditions: S. cerevisiae rad52 mutant growth inhibition, stronger effect = higher value
# In short: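 Here a repair-compromised yeast strain receives each compound; its growth is then quantified and normalised to vehicle-only controls.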
# [2] = NCI Yeast Anticancer Drug Screen. Data for the wt1 strain (AID 149);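 note: 0% = growth of vehicle-treated wt1 cultures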; conditions: S. cerevisiae wt1 strain (SPY 50644) growth inhibition, stronger effect = higher value
# In short: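 Each compound is tested on wt1 yeast and the loss of growth versus vehicle gives the inhibition value.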
# [3] = NCI Yeast Anticancer Drug Screen. Data for the rad50EPP+ strain (AID 151);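 note: 0% = growth of vehicle-treated control cultures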; conditions: S. cerevisiae rad50 mutant strain, stronger effect = higher value
# In short: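 Read-out is yeast growth inhibition relative to vehicle; cells used were the rad50EPP+ strain.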
# [4] = NCI Yeast Anticancer Drug Screen. Data for the mgt1 strain (AID 153); conditions: S. cerevisiae mgt1 mutant growth inhibition, stronger effect = higher value
# In short: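 Measured: inhibition of mgt1 yeast growth by compound, normalized to vehicle-treated cultures.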
# [5] = NCI Yeast Anticancer Drug Screen. Data for the rad50 strain (AID 155);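 note: 0% = growth of vehicle-only cultures of the same strain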; conditions: S. cerevisiae rad50 strain growth inhibition, stronger effect = higher value
# In short: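 Vehicle-treated cultures provide the reference for the growth inhibition reported for compound-exposed, repair-deficient yeast.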
# [6] = NCI Yeast Anticancer Drug Screen. Data for the mec2-1 strain (AID 157); conditions: S. cerevisiae mec2-1 strain, stronger effect = higher value
# In short: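 Using mec2-1 yeast: add compound, measure growth, express inhibition versus vehicle-treated cultures.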
# [7] = NCI Yeast Anticancer Drug Screen. Data for the rad14 strain (AID 159);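 note: 0% = growth of vehicle-treated control cultures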; conditions: S. cerevisiae rad14 strain growth inhibition, stronger effect = higher value
# In short: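 Inhibition of growth is reported for a repair-deficient yeast mutant following compound treatment, calculated relative to cultures that received vehicle.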
# [8] = NCI Yeast Anticancer Drug Screen. Data for the sgs1 mgt1 strain (AID 161);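 note: 0% = growth of cultures given vehicle only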; conditions: S. cerevisiae sgs1 mgt1 strain, stronger effect = higher value
# In short: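 Yeast cells carrying a defined DNA-repair defect were exposed to test compounds. Growth inhibition was measured relative to vehicle-treated controls.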
# [9] = NCI Yeast Anticancer Drug Screen. Data for the CLN2oe strain (AID 163);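 note: 0% = growth of vehicle-only control cultures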; conditions: S. cerevisiae CLN2oe strain, stronger effect = higher value
# In short: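 Whole-cell yeast growth assay. A strain engineered for altered cell-cycle control received compound, and inhibition relative to vehicle-treated cultures was recorded.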
# [10] = NCI Yeast Anticancer Drug Screen. Data for the cln2 rad14 strain (AID 165);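 note: 0% = growth equal to vehicle treated cultures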; conditions: S. cerevisiae cln2 rad14 strain, stronger effect = higher value
# In short: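 Yeast strain cln2 rad14, bearing defects in cell cycle control and DNA repair, serves as the test system; values reflect growth inhibition compared with vehicle.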
# [11] = NCI Yeast Anticancer Drug Screen. Data for the bub3 strain (AID 167); conditions: S. cerevisiae bub3 mutant strain, stronger effect = higher value
# In short: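 Mutant yeast screening strain plus compound; vehicle-treated cultures serve as the 0% inhibition reference.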
# [12] = NCI Yeast Anticancer Drug Screen. Data for the wt2 strain (AID 169); conditions: S. cerevisiae wt2 strain growth inhibition, stronger effect = higher value
# In short: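 Treated yeast vs. vehicle-treated yeast: growth inhibition determined.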
# [13] = NCI Yeast Anticancer Drug Screen. Data for the mlh1 strain (AID 171);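 note: 0% = growth of vehicle-treated control cultures of the same strain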; conditions: S. cerevisiae mlh1 strain growth inhibition, stronger effect = higher value
# In short: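 A yeast strain with a defined genetic lesion serves as the test organism. Cultures receive compound or vehicle, and growth is measured.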
# [14] = NCI Yeast Anticancer Drug Screen. Data for the sgs1 strain (AID 173);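 note: 0% = growth of vehicle-only control cultures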; conditions: S. cerevisiae sgs1 mutant, stronger effect = higher value
# In short: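 A genetically defined yeast mutant is incubated with the test compound, and its growth is compared to that of the same strain given vehicle.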
# [15] = NCI Yeast Anticancer Drug Screen. Data for the mlh1 rad18 strain (AID 175); conditions: S. cerevisiae mlh1 rad18 strain growth inhibition, stronger effect = higher value
# In short: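 Steps: expose repair-defective yeast to compound; measure growth; express inhibition against vehicle-treated controls.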
# [16] = NCI Yeast Anticancer Drug Screen. Data for the rad18 strain (AID 177); conditions: S. cerevisiae rad18 mutant growth inhibition, stronger effect = higher value
# In short: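 Measured value is growth inhibition of a yeast strain bearing a DNA repair alteration, referenced to vehicle-treated cells.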
# [17] = at 5.0 µM (retest, dose inferred, filed as 0.5)
# [18] = at 50.0 µM (retest, dose inferred, filed as 5.0)
smiles,measurement,setting,value
Cc1cccc[n+]1C1CCc2c(ccc3ccccc23)C1=O (stereo not drawn),growth inhibition,[1]; at 1.2 µM,5%
same,growth inhibition,[1]; at 3.7 µM,2%
same,growth inhibition,[1]; at 11.0 µM,1%
same,growth inhibition,[1]; at 33.0 µM,14%
same,growth inhibition,[1]; at 100.0 µM,70% (active)
same,growth inhibition,[2]; at 1.2 µM,-2%
same,growth inhibition,[2]; at 3.7 µM,-4%
same,growth inhibition,[2]; at 11.0 µM,-1%
same,growth inhibition,[2]; at 33.0 µM,-3%
same,growth inhibition,[2]; at 100.0 µM,13%
same,growth inhibition,[3]; at 1.2 µM,6%
same,growth inhibition,[3]; at 3.7 µM,9%
same,growth inhibition,[3]; at 11.0 µM,8%
same,growth inhibition,[3]; at 33.0 µM,37%
same,growth inhibition,[3]; at 100.0 µM,63%
same,growth inhibition,[4]; at 1.2 µM,-4%
same,growth inhibition,[4]; at 3.7 µM,2%
same,growth inhibition,[4]; at 11.0 µM,0%
same,growth inhibition,[4]; at 33.0 µM,2%
same,growth inhibition,[4]; at 100.0 µM,35%
same,growth inhibition,[5]; at 1.2 µM,5%
same,growth inhibition,[5]; at 3.7 µM,2%
same,growth inhibition,[5]; [17],-1%
same,growth inhibition,[5]; at 11.0 µM,0%
same,growth inhibition,[5]; at 33.0 µM,16%
same,growth inhibition,[5]; [18],40%
same,growth inhibition,[5]; at 50.0 µM,74.9% (active)
same,growth inhibition,[5]; at 100.0 µM,68%
same,growth inhibition,[6]; at 1.2 µM,-1%
same,growth inhibition,[6]; at 3.7 µM,-4%
same,growth inhibition,[6]; [17],2%
same,growth inhibition,[6]; at 11.0 µM,-1%
same,growth inhibition,[6]; at 33.0 µM,2%
same,growth inhibition,[6]; [18],70% (active)
same,growth inhibition,[6]; at 50.0 µM,74.3% (active)
same,growth inhibition,[6]; at 100.0 µM,62%
same,growth inhibition,[7]; at 1.2 µM,4%
same,growth inhibition,[7]; at 3.7 µM,2%
same,growth inhibition,[7]; at 11.0 µM,3%
same,growth inhibition,[7]; at 33.0 µM,12%
same,growth inhibition,[7]; at 100.0 µM,61%
same,growth inhibition,[8]; [17],3%
same,growth inhibition,[8]; [18],55%
same,growth inhibition,[8]; at 50.0 µM,93.3% (active)
same,growth inhibition,[9]; at 1.2 µM,-6%
same,growth inhibition,[9]; at 3.7 µM,-3%
same,growth inhibition,[9]; at 11.0 µM,-5%
same,growth inhibition,[9]; at 33.0 µM,-1%
same,growth inhibition,[9]; at 100.0 µM,48%
same,growth inhibition,[10]; [17],0%
same,growth inhibition,[10]; [18],26%
same,growth inhibition,[10]; at 50.0 µM,26.6%
same,growth inhibition,[11]; at 1.2 µM,-2%
same,growth inhibition,[11]; at 3.7 µM,0%
same,growth inhibition,[11]; [17],-4%
same,growth inhibition,[11]; at 11.0 µM,3%
same,growth inhibition,[11]; at 33.0 µM,18%
same,growth inhibition,[11]; [18],70% (active)
same,growth inhibition,[11]; at 50.0 µM,98.2% (active)
same,growth inhibition,[11]; at 100.0 µM,72% (active)
same,growth inhibition,[12]; at 1.2 µM,-6%
same,growth inhibition,[12]; at 3.7 µM,-8%
same,growth inhibition,[12]; at 11.0 µM,-11%
same,growth inhibition,[12]; at 33.0 µM,-9%
same,growth inhibition,[12]; at 100.0 µM,65%
same,growth inhibition,[13]; at 1.2 µM,2%
same,growth inhibition,[13]; at 3.7 µM,1%
same,growth inhibition,[13]; at 11.0 µM,2%
same,growth inhibition,[13]; at 33.0 µM,10%
same,growth inhibition,[13]; at 100.0 µM,68%
same,growth inhibition,[14]; at 1.2 µM,-14%
same,growth inhibition,[14]; at 3.7 µM,-6%
same,growth inhibition,[14]; at 11.0 µM,-26%
same,growth inhibition,[14]; at 33.0 µM,-5%
same,growth inhibition,[14]; at 100.0 µM,69%
same,growth inhibition,[15]; [17],2%
same,growth inhibition,[15]; [18],73% (active)
same,growth inhibition,[15]; at 50.0 µM,89.7% (active)
same,growth inhibition,[16]; at 1.2 µM,2%
same,growth inhibition,[16]; at 3.7 µM,3%
same,growth inhibition,[16]; at 11.0 µM,2%
same,growth inhibition,[16]; at 33.0 µM,6%
same,growth inhibition,[16]; at 100.0 µM,79% (active)
